Most compounds without a hit are left out; they make up all but 5% or so of the library.
LmPK inhibitor – qHTS Assay for Inhibitors of Leishmania Mexicana Pyruvate Kinase (LmPK) | 290,000 compounds, 0.37% hits | Potency, µM (top dose mostly 57.5 µM), without a hit: at the top dose activity change, negative = inhibition, actives largely listed as inhibitors | purified LmPK, Kinase-Glo ATP luminescence, 1 h; also: potency is read from the fitted curve at half-maximal effect
Target sequence (Q27686 whole entry, looked up): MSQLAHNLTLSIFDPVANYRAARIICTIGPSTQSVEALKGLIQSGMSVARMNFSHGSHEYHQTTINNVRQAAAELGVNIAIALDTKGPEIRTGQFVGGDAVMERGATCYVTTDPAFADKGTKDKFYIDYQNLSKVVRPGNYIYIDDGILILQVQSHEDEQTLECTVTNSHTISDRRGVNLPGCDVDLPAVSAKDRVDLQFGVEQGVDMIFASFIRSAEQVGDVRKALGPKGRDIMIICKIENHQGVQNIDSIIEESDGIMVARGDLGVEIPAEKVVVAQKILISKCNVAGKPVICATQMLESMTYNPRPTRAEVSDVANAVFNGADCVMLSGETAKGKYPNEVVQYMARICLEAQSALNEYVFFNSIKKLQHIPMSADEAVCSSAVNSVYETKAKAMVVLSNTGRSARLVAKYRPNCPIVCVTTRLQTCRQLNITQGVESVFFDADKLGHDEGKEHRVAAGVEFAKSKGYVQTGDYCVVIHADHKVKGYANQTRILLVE
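ATP generated from ADP (0.1 mM) and PEP (0.5 mM) by 0.1 nM LmPK over 1 h at room temperature (pH 7.2 imidazole buffer) was detected by coupled luciferase luminescence. Values were normalized to uninhibited and no-enzyme wells.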
VACV mCherry inh – qHTS for Stage-Specific Inhibitors of Vaccinia Orthopoxvirus: mCherry Reporter Primary qHTS | Vaccinia virus mCherry reporter infection, fluorescence | Potency, µM (series often up to 36.5 µM), without a hit: at the top dose activity change, negative = inhibition, actives largely listed as inhibitors | 310,000 compounds, 0.63% hits | AID 720579, 2013; calls by dose curve; tested in A549 cells; also: potency is read from the fitted curve at half-maximal effect; nearly all actives have a fitted effect of over 35% in size
HCMV antiviral – qHTS Assay for inhibitors of the human cytomegalovirus (HCMV); HFF cells, HCMV-luciferase reporter, 72 h; hits give low values; activity change, negative = inhibition, % at 57.5 µM; 410,000 compounds, 4.5% hits; in the data active = activity change below about -60%; inconclusive = no clear call, values can overlap the other calls; inactive = above about -39%
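Two compound doses tested in HFFs infected with HCMV-luciferase, MOI 1 PFU/cell, 72 h at 37C. Lysate luminescence read with OneGlo; data normalized against buffer-only and 10uM Salinomycin inhibitor controls.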
Tb PYK inh – qHTS of Trypanosoma Brucei Inhibitors | pyruvate kinase (Trypanosoma brucei), Q57TT1 | TbPYK enzyme, Kinase-Glo Plus ATP luminescence, 45 min | AID 624173, 2012 | Potency, µM (titrated, usually from 76.8 µM), without a hit: at the highest dose activity, negative = inhibition, actives largely listed as inhibitors | 410,000 compounds, 0.12% hits; also: potency is read from the fitted curve at half-maximal effect; nearly all actives have a fitted effect of over 50% in size
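Glycolytic pyruvate kinase of T. brucei was incubated with substrate, test compound and 130 uM ADP for 45 minutes at room temperature. Luminescent Kinase-Glo Plus signal was measured after 10 minutes.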
VACV Venus inh – qHTS for Stage-Specific Inhibitors of Vaccinia Orthopoxvirus: Venus Reporter Primary qHTS | 330,000 compounds, 0.46% hits | Potency, µM (top dose mostly 36.5 µM), inactives show top-dose activity change, negative = inhibition, hits mostly inhibitors | Vaccinia virus Venus reporter expression, fluorescence; calls by dose curve; tested in A549 cells; also: potency is read from the fitted curve at half-maximal effect; nearly all actives have a fitted effect of over 30% in size
Numbers without * were called inactive; i = inactive; u = inconclusive; x = no result shown; ! = repeats disagree; [ ] = remark or other dose. Unless noted, calls follow the shape of the dose curve; as a rule, active = well fitted curve in the direction sought with a large enough effect; inconclusive = small, poorly fitted or top-dose-only effect, or another doubt; inactive = no such curve, though single readings can be large; an effect the other way counts as inactive or inconclusive. % is scaled to controls: 0 for no effect and ±100 for the full control effect.

SMILES	LmPK inhibitor	VACV mCherry inh	HCMV antiviral	Tb PYK inh	VACV Venus inh
O=C(CNC(=O)c1ccccc1O)N/N=C/c1cc(Br)ccc1OC(=O)/C=C/c1ccco1	26%	u	-74*	-3%	-22%
COCCN(C(=O)CNC(=O)c1ccco1)C(C(=O)NC1CCCC1)c1ccccc1F (stereo not given)	2%	-3%	17	-4%	-9%
C=C/C(C)=C/C[C@H]1C(=C)CCC2[C@](C)(C(=O)O)CCC[C@@]21C (stereo not given in full)	x	-7%	x	4%	-9%
C=CCN=C1S/C(=C\c2ccc(Cl)cc2)C(=O)N1CC=C	0%	0%	-84*	1%	-8%
O=C(CCSCc1ccccc1Cl)N1CCN(c2cccc(Cl)c2)CC1	4%	-9%	7	0%	-8%
O=C(NCC(=O)N(c1ccc2c(c1)OCO2)C(C(=O)NC1CCCC1)c1ccncc1)c1ccco1 (stereo not given)	10%	-12%	-2	u	-4%
Cc1c(N/N=C(\C#N)C(=O)c2ccc(Cl)cc2)c(=O)n(-c2ccccc2)n1C	4%	11µM*	-100*	-13%	u
CC1(C(=O)NS(=O)(=O)c2ccccc2)CCN1C(=O)c1cccc2ccccc12 (stereo not given)	x	-14%	-4	1%	7%
CCOc1ccc(C2CC(=O)Nc3nc(SCc4ccccc4C)[nH]c(=O)c32)cc1OC (stereo not given)	x	u	-102*	-8%	u
COc1ccccc1/C=C/C=N/NC(=O)Cc1cccs1	7%	-20%	21	-2%	-15%
COc1cc(C2C(C(=O)Nc3ccc(C)cc3C)=C(C)Nc3nc(SCc4ccccc4)nn32)cc(OC)c1OC (stereo not given)	x	-8%	-74*	-3%	-11%
COc1ccc2c3c([nH]c2c1)[C@@H](CO)N(C(=O)CC1CC1)CC31CCN(Cc2ccncc2)CC1	x	x	-74*	x	x
CCOC(=O)N1CCC(NC(=O)CNS(=O)(=O)c2ccc(Br)s2)CC1	2%	x	13	1%	x
O=C(COC(=O)c1nc(Cl)ccc1Cl)Nc1ccc(Cl)cn1	x	x	-4	-9%	x
O=C1c2cccc(Sc3ccccc3)c2C(=O)c2c(Sc3ccccc3)cccc21	-1%	-11%[7.34 µM]	14	u	-8%[7.34 µM]
CCCSC1=C(C#N)C(c2ccccc2C)CC(=O)N1 (stereo not given)	7%	x	-99*	u	-9%
CC(C)Cn1c(C(C)C)nc([N+](=O)[O-])c1S(=O)(=O)c1ccc(F)cc1	5%	x	-72*	1%	x
CCCCCC(=O)N/N=C(\C)c1ccccn1	1%	u	-99*	8%	u
Nc1c(C(=O)Nc2ccc(S(=O)(=O)N3CCCC3)cc2)sc2nc3ccc(OC(F)(F)F)cc3cc12	-1%	-18%	-96*	-10%	-11%
O=C(NC12CC3CC(CC(C3)C1)C2)c1ccc(-c2cccc(Cl)c2)o1	2%	-20%	-63*	0%	-15%
O=C1c2cccc3c(N4CCCCC4)ccc(c23)C(=O)N1c1ccc(O)cc1	-2%	-6%	-62*	-9%	61%
O=C(CC1CCCCC1)c1c(O)c2ccccc2oc1=O	-4%	x	-68*	0%	x
O=C(Nc1ccc([N+](=O)[O-])cn1)c1cc(-c2cccc(Cl)c2)nc2ccccc12	-2%	-8%	18	-19%	-7%
Cc1ccc2c(c1)CC1(CN2C)C(=O)OC(C)(C)OC1=O	16µM*	7.1µM*	-16	-2%	10µM*
O=[N+]([O-])c1cc2c(cc1/C=N\NS(=O)(=O)c1ccccc1)OCO2	0%	-16%	-84*	-15%	-9%
SMILES	LmPK inhibitor	VACV mCherry inh	HCMV antiviral	Tb PYK inh	VACV Venus inh
Cc1cc(C)n2nc(C(=O)Nc3ccc4c(c3)OCO4)nc2n1	-14%	x	60	-5%	-15%
Cc1cccc(C(=O)N2CCCCCC2)c1	1%	-17%	-10	-1%	-7%
CCc1ccc(NC(=O)CSc2nc3nccnc3c(=O)n2CCc2c[nH]c3ccccc23)cc1	x	-19%	53	-16%	-19%
CC1CCN(c2nc3ccc(C(=O)O)cc3s2)CC1	-29%	i	-78*	-3%	-4%
O=C(c1ccc(Cl)cc1)N1CCOc2ccccc21	6%	-14%	-28	0%	-18%
COc1ccc(-c2nc(CN3CCC(c4ccccc4)CC3)c(C)o2)cc1OC	1%	-19%	-65*	-8%	-17%
COc1cccc(/C=N/Nc2ncnc3c2ncn3Cc2ccccc2)c1O	-2%	3.2µM*	-98*	-16%	u
COC(=O)C1=C(C)N(c2cc(C)cc(C)c2)/C(=C/c2ccc(O)cc2)C1=O	-2%	u	-96*	3%	u
CC(=O)Nc1ccc2nc(SCCOc3ccccc3)sc2c1	x	-19%	-78*	0%	-15%
O=C(/C=C/c1cccs1)N1CCc2ccccc21	14µM*	-2%	72	u	-17%
Cc1ccc(S(=O)(=O)c2nc(S(=O)(=O)c3ccc(C)cc3)c(N3CCN(CCO)CC3)s2)cc1	-2%	x	-107*	0%	x
O=C1CSC(=S)N1c1cccnc1	8%	3%	2	-4%	17%
COc1ccccc1C1SCCN1S(C)(=O)=O (stereo not given)	-3%	x	-17	-5%	-5%
CCOC(=O)Cc1csc(NC(=S)NC(=O)c2ccccc2)n1	0%	x	-65*	5%	x
N#Cc1c(-c2ccccc2)nc(-c2ccccc2)[nH]c1=O	8%	-8%	50	-4%	-8%
CCOC(=O)c1ccc(CN2C(=O)C(n3cccc3)c3ccccc32)o1 (stereo not given)	x	x	11	x	x
N#Cc1cccc(NC(=O)c2cc(C3CCCCN3C(=O)C3CC3)on2)c1 (stereo not given)	x	4%	-63*	1%	-11%
COc1cc(OC)cc(C(=O)Nc2cccc3cccnc23)c1	0%	-3%	-4	9%	1%
COc1cccc(Cn2c(=O)n(-c3ccccc3C)c(=O)c3c2c2cc(C)ccc2n3C)c1	x	-21%	-68*	1%	-8%
COc1ccc(S(=O)(=O)NCc2cccnc2)cc1C(=O)NC1CCCCC1	-1%	-2%	39	-12%	-15%
Cc1cccc(C)c1OCC(=O)OC/C(O)=C(\C#N)c1nc2ccccc2[nH]1	0%	-13%	u	1%	-15%
C/C(Cl)=C\Cn1c(NCCc2ccccc2)nc2c1c(=O)n(C)c(=O)n2C	7%	u	-95*	2%	-27%
O=C(CSc1nnc(Cn2nnc3ccccc32)o1)N(Cc1ccc(F)cc1)c1ccccc1	3%	u	-100*	-10%	u
Cc1ccc(NC(=O)CCN2C(=O)C3CCCCC3C2=O)cc1[N+](=O)[O-] (stereo not given)	x	-10%	-34	-4%	-7%
Cc1csc2nc(COC(=O)c3ccc(NC(=O)C(C)C)cc3)cc(=O)n12	x	i	-34	-25%	-22%

High-throughput results as filed in PubChem BioAssay.
